Results reported in the supplement of paper PMC10338343.
± gives the standard deviation. Whole data set: some 3,700 sequences, median “pre-steady-state target cleavage rate” near 0.02, cut for the highest 2% near 0.23. This excerpt belongs to a sample that is enriched for the highest values.

These sequences were tested on MILI (PIWIL2) piRISC loaded with Kctd7 piRNA (26 nt) (assay: pre-steady-state target cleavage rate (min^-1); MIWI and MILI are mouse PIWI proteins and EfPiwi is from a freshwater sponge; tags in brackets are library labels; higher = faster piRNA-guided slicing of the target). Conditions: guide: Kctd7 piRNA 5'p-UGUUAAUCUCUCAGAGAAGGUGACAG; auxiliary factor: 500 nM mouse GTSF1.
Protocol: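 Cleave-'n-Seq: a library of target RNAs (target site embedded in constant flanks, ACAGCATTCCGCGTTAGTGATATCCG... 5' flank; DNA-blocked outside the site) at 0.1 nM was incubated with 1 nM active mouse MILI or MIWI piRISC (synthetic 5'-monophosphorylated piRNA guide) with or without 500 nM mouse GTSF1 at 33 °C for 1 min to 16 h. Uncleaved targets were sequenced and normalised to non-target controls, and the pooled three trials were fitted to a burst-and-steady-state model to give the pre-steady-state cleavage rate (min^-1; k3 is constrained to at most 1e-4). Sequence is the target site only; target names encode pairing extent (gX:gY) and contiguous / 1-mismatch / 2-mismatch / bulge geometry. Fits with R² ≤ 0 are excluded.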

| Sequence | pre-steady-state target cleavage rate |
| --- | --- |
| UAGUGACUCACCUUCUCUGAGAGAUGUAACA | 0.172 ± 0.028 |
| UAGUGUGUCACCUUCUCUGAAAGAUUAACA | 0.0569 ± 0.011 |
| UAGUGUGUCACCUUCUCUGAGAGAUUAAUCA | 0.18 ± 0.032 |
| UAGUCUGUCACCUUCUCUGAGAGUAAAACA | 0.0676 ± 0.024 |
| UAGUGACAGACCUUCUCUGAGAGAUUAGCA | 0.0252 ± 0.013 |
| UAGUCUGUCACCUUCUCUGAGAGGAUUAACA | 0.174 ± 0.019 |
| UAGUGUGUCACCUUCUCUGAGAGAUUAAACA | 0.214 ± 0.029 |
| UAGUGUGUCACCUUCUCUGAGAGAUUAAA | 0.234 ± 0.064 |
| UAGUGAGAUCACCUUCUCUGAGAGAUUAACA | 0.178 ± 0.015 |
| UAGUGAGUCACCUUCUCUGAGAGAUUAAACA | 0.33 ± 0.049 |
| UAGUCUGUCACCUUCUCUGAGAGAUUACACA | 0.153 ± 0.022 |
| UAGUCUGUCACCUUCUCUGAGAGAUUCACA | 0.265 ± 0.059 |
| UAGUGACAGUGGAACUCUGAGAGUUAAACA | < 0.0001 |
| UAGUCUGUCACCUUCUCUGAGAGAUAAACA | 0.132 ± 0.022 |
| UAGUGUGUCACCUUCUCUGAGAAAUUAACA | 0.112 ± 0.019 |
| UAGUCUGUCACCUUCUCUGAGAGAUUAACC [g2:g26:cont:t1C] | 0.173 ± 0.013 |
| UAGUCUGUCAACCUUCUCUGAGAGAUUAACA | 0.0716 ± 0.011 |
| UAGUCUGUCACCUUCUGCUGAGAGAUUAACA | 0.0816 ± 0.013 |
| UAGUCUCUCACCUUCUCUGAGAGUUUAACA | 0.183 ± 0.024 |
| UAGUGUGUCACCUUGCUCUGAGAGAUUAACA | 0.248 ± 0.061 |
| UAGUGAGUCACCUUCUCUGAGAGGUUAACA | 0.142 ± 0.019 |
| UAGUGGGUCACCUUCUCUGAGAGAUUAACA | 0.175 ± 0.01 |
| UAGUCUGUCACCUUCUCUGAGAGAUCAACA | 0.114 ± 0.018 |
| UAGUGAGUCACCUUCUCUGAGAGAUUACACA | 0.187 ± 0.038 |
| UAGUGAGUCACCUUCUCUGAGAGAUCAACA | 0.0788 ± 0.025 |

| Sequence | pre-steady-state target cleavage rate |
| --- | --- |
| UAGUGUGUCACCUUCUGUCAGAGAUUAACA | 0.039 ± 0.0051 |
| UAGUGACUCUCCUUCUGUGAGAGAUUAACA | 0.0558 ± 0.01 |
| UAGUCUGUCACCUUCUCUGAGAGUUAAACA | 0.328 ± 0.096 |
| UAGUCUGUCACCUUCUCUGAGAGACUUAACA | 0.145 ± 0.024 |
| UAGUGACACAACCUUCUCUGAGAGAUUAACA | 0.155 ± 0.018 |
| UAGUGACAGUCCUUCUCUGUGAGAUUAACA | 0.033 ± 0.0057 |
| UAGUGAGUCACCUUCUCUGAGAGUUUAUGA | 0.275 ± 0.092 |
| UAGUGACUCACCUUCUCUGAGGGAUUAACA | 0.0864 ± 0.011 |
| UAGUGAGUCACCUUCUCUGAGAGUUUAACA | 0.277 ± 0.061 |
| UAGUGACACACCUUGUCUGAGACAUUAACA | 0.0978 ± 0.026 |
| UAGUGACACACCAACUCUGAGAGAUUAAGA | 0.018 ± 0.0037 |
| UAGUGUGUCAGCUUCUCAGAGAGAUUAACA | 0.0938 ± 0.0081 |
| UAGUGACAGUCCUUCUCUGAGAGUAAUUGA [g8:g20:cont:t1A] | < 0.0001 |
| UAGUGUGCCACCUUCUCUGAGAGAUUAACA | 0.227 ± 0.023 |
| UAGUGAGUCACCUUCUCUGAGAGCUUAACA | 0.155 ± 0.026 |
| UAGUGACAGUCCUUCUCUGAGAGAUUAACCA | 0.0785 ± 0.0063 |
| UAGUGAGUCACCAUCUCUGACAGAUUAACA | 0.0409 ± 0.0068 |
| UAGUGACAGUGGAACACUGAGACAUUAACA | < 0.0001 |
| UAGUGACAGACCUACUCUGAGAGAUUUACA | 0.0238 ± 0.0093 |
| UAGUGACUCACCUUCUCUGAGAGUUAAACA | 0.0666 ± 0.014 |
| UAGUGUGUCACCAUCUCUGAGAGAUUAUGA | 0.0243 ± 0.0082 |
| UAGUCUGUCACCUUCUUCUGAGAGAUUAACA | 0.0864 ± 0.021 |
| UAGUCAUGUCACCUUCUCUGAGAGAUUAACA | 0.238 ± 0.023 |
| UAGUGUGUCACCUACUCUGAGAGAUUAUCA | 0.239 ± 0.049 |
| UAGUGAGUCACGUUCUCUGUGAGAUUAACA | 0.0376 ± 0.0033 |

| Sequence | pre-steady-state target cleavage rate |
| --- | --- |
| UAGUGAGUCACCUUCUCUGAGAGAAUUACA | 0.105 ± 0.048 |
| UAGUGUGUCACCUUCUUUGAGAGAUUAACA | 0.229 ± 0.016 |
| UAGUGUGUCACCUUCUGUGAGAGUUUAACA | 0.0964 ± 0.027 |
| UAGUCUGUCACCUUCUCUGUGAGUUUAACA | 0.0314 ± 0.0059 |
| UAGUCUGUCACCUGCUCUGAGAGAUUAACA | 0.175 ± 0.011 |
| UAGUGACAGUGGAACUCUGACAGAUUAUCA | < 0.0001 |
| UAGUGACAGUCAUUCUCUGAGAGAUUAACA | 0.00865 ± 0.0029 |
| UAGUCUGUCACCUUCUCUGAGAGAGUUAACA | 0.297 ± 0.035 |
| UAGUGACUCACCUUCUGUGAGAGAUUUUGA | 0.00903 ± 0.0039 |
| UAGUGACUCACCUUCUGUGACAGAUUAACA | 0.0678 ± 0.011 |
| UAGUGACACACGAUCUCUGAGAGAUUAACA | 0.0352 ± 0.0045 |
| UAGUCUGUCACCUUCUCUGAGAGUUUUACA | 0.171 ± 0.054 |
| UAGUGAGUCACCUUCUCUGAGAGAUUCAACA | 0.279 ± 0.054 |
| UAGUGAGUCACCUUCUUGAGAGAUUAACA | 0.0386 ± 0.014 |
| UAGUCUGUCACCUUCUCUGAGAGAUGUAACA | 0.211 ± 0.03 |
| UAGUGUGUCACCUUCUCUGAGAGAUUGACA | 0.25 ± 0.063 |
| UAGUGAGUCACCUUCUCUGACAGUUUAACA | 0.0134 ± 0.0052 |
| UAGUGAGUGACCUUGUCUGAGAGAUUAACA | 0.0726 ± 0.014 |
| UAGUGUGUCACCUUCUCUGAGAGAAUUAACA | 0.277 ± 0.048 |
| UAGUGAGUCACCUUCUCGAGAGAUUAACA | 0.0598 ± 0.015 |
| UAGUGACACACCUUCUCUGAGAGAAAUACA | 0.0296 ± 0.013 |
| UAGUCUUGUCACCUUCUCUGAGAGAUUAACA | 0.341 ± 0.058 |
| UAGUGACAGUGCUUCUCUGAGAAAUUAACA | 0.00916 ± 0.0047 |
